Sfp inh = inhibitors of Bacillus subtilis Sfp phosphopantetheinyl transferase; Biochemical Sfp PPTase activity, qHTS; Potency, µM, without a hit: largest response in the series, negative = inhibition, most hits filed as inhibitors; AID 1490; 3.5% of 310,000 active; Q9F4F7;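 further: the enzyme is Sfp with the accession as filed and its product quenches rhodamine fluorescence; 0% = enzyme reaction without inhibitor and -100% = no enzyme wells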
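Fluorescence-quenching assay with 15 nM Sfp, 5 uM rhodamine-CoA and 12.5 uM BHQ-2-labelled ybbR peptide in pH 7.6 Hepes/MgCl2 buffer. Enzyme was pre-incubated with compound for 15 min at room temperature. Rate was taken from the 30-min fluorescence change (525/598 nm).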
JMJD2A Tudor inh = blocks the human JMJD2A Tudor domain. AID 504339. Potency, µM (highest dose often 114 µM), for inactives: at the highest dose activity change, negative = inhibition, usual class: inhibitors. AlphaScreen JMJD2A-Tudor / H3K4me3 peptide binding. 4.4% of 390,000 active; further: on the % scale 0 is the no-effect control and ±100 the full control effect; nearly all actives have a fitted effect of over 50% in size
HP1b chromo inh = blocks HP1-beta chromodomain binding to methylated histone tails. P83916. 0.56% of 390,000 active. Potency, µM (doses to about 114 µM), for inactives: top-dose activity change, negative = inhibition, hits mostly inhibitors. AlphaScreen HP1-beta / biotin-H3K9me3 peptide binding; further: nearly all actives have a fitted effect of over 70% in size
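HP1-beta protein (50 nM final) preincubated 30 min at room temperature with biotinylated H3(1-18)K9me3 peptide (50 nM) in PBS pH 7.4, 0.01% Tween-20, then compound added for 30 min. AlphaScreen streptavidin donor/nickel chelate acceptor beads (10 ug/mL final), 30 min dark, luminescence read.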
G9a block = blocks human histone lysine methyltransferase G9a; G9a H3K9 monomethylation, AlphaScreen, 2 h; Potency, µM (highest dose often 102 µM), for inactives: at the highest dose activity, negative = inhibition, hits mostly inhibitors; 8.8% of 350,000 active; further: on the % scale 0 is the no-effect control and ±100 the full control effect; nearly all actives have a fitted effect of over 75% in size
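Step 1: enzyme (final 20 nM) with compound, 15 min RT. Step 2: substrate peptide 500 nM and SAM 20 uM, 2 h RT. Step 3: anti-H3K9me1 antibody and AlphaScreen beads, 10 min, then plate read.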
PLK1 PBD block = inhibitors of human PLK1 polo-box domain binding; P53350; Plk1 PBD binding of FITC phosphopeptide, fluorescence polarization; Potency, µM, without a hit: max response, negative = inhibition, actives largely listed as inhibitors; 2.8% of 360,000 active; further: series mostly up to about 57 µM; on the % scale 0 is the no-effect control and ±100 the full control effect; nearly all actives have a fitted effect of over 65% in size
BAZ2B inh = inhibitors of human BAZ2B bromodomain; Q9UIF8; AlphaScreen BAZ2B-H3K14Ac peptide displacement; Potency, µM (top dose mostly 114 µM), inactives show top-dose activity change, negative = inhibition, usual class: inhibitors; 4.4% of 360,000 active; AID 504333; further: on the % scale 0 is the no-effect control and ±100 the full control effect; nearly all actives have a fitted effect of over 60% in size
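AlphaScreen displacement of biotin-H3(5-23)K14Ac peptide (50 nM final) from BAZ2B (50 nM final) in PBS pH 7.4, 0.01% Tween-20; complex preformed 30 min RT, then compounds (top 110 uM) 30 min RT, beads 20 min dark.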
Starred values were filed as active, the others as inactive; ? = inconclusive; · = no result given; ! = a repeat was not active; [ ] = another dose, or the depositor's remark. Most compounds without a hit are left out; they make up all but 12% or so of the library. The call rests on the fitted dose curve; in most records, active means well fitted curve in the direction sought with a large enough effect; inconclusive means small, poorly fitted or top-dose-only effect, or another doubt; inactive means no such curve, though single readings can be large; an effect the other way counts as inactive or inconclusive. Potency means the concentration at half of the fitted maximal effect.

SMILES	Sfp inh	JMJD2A Tudor inh	HP1b chromo inh	G9a block	PLK1 PBD block	BAZ2B inh
O=C(c1ccccc1F)N1CCN(c2ccc([N+](=O)[O-])cc2-n2cccc2)CC1	-12%	?	9%	·	-14%	22µM*
CCOC(=O)CCC(=O)NNC(=O)c1ccc(NC(=O)c2ccccc2)cc1	12%	?	15%	·	30µM*	2%
Cc1ccc(C(=O)Nc2ccccc2C(=O)NC(Cc2c[nH]c3ccccc23)C(=O)O)cc1 (stereo not drawn)	-1%	-23%	-24%	23%[12.7 µM]	?	79µM*
NC(c1csc(NC(=O)Nc2cccc(Cl)c2)n1)C1CCCCC1 (stereo not drawn)	·	·	·	·	4%	·
O=C(O)CC1=C(Nc2ccccc2)C(=O)N(c2ccccc2)C1c1ccc(F)cc1 (stereo not drawn)	11%	-31%	7%	32µM*	-17%	-37%
COc1cc(/C=C2\SC(N)=NC2=O)cc(Br)c1O	4%	-26%	2%	-8%[0.501 µM]	28%	?
COc1cccc(C(=O)Nc2ccc(NC(=O)C3CC=CCC3C(=O)O)cc2)c1 (stereo not drawn)	11%	-9%	41%	-9%[12.7 µM]	-5%	-2%
CCOC(=O)CN1C(=O)C(O)(CC(=O)c2cc(OC)ccc2OC)c2ccccc21 (stereo not drawn)	·	-15%	31%	-9%[59 µM]	·	1%
Cc1cc2oc(C(=O)N(Cc3ccc(N(C)C)cc3)Cc3ccco3)c(C)c2cc1Cl	·	13µM*	?	13µM*	·	13µM*
CC1=C(C(=O)N(C)C)CC(CC(=O)NCc2cccc3ccccc23)C(=O)N1CCC1=CCCCC1 (stereo not drawn)	·	·	·	·	-12%	·
COc1ccc(NC(=O)N2CCCC3(CCN(C(=O)c4c(C)noc4C)CC3)C2)cc1	34%	·	·	-3%[12.7 µM]	·	·
CN(Cc1ccccc1)Cc1c(F)cccc1F	-27%	7.1µM*	?	11µM*	-5%	56µM*
CCOC(=O)c1ccc(N2C(=O)CC(Sc3nc(C)cc(C)n3)C2=O)cc1 (stereo not drawn)	14%	12%	56%	-11%[59 µM]	-5%	-8%
O=C(NCc1ccco1)c1ccccc1NS(=O)(=O)c1ccc(Cl)s1	12%	?	10%	20µM*	?	?
CCn1cc(C(=O)O)c(=O)c2cc(S(=O)(=O)N(C)C)ccc21	-7%	20µM*	11%	?	2%	-2%
O=C(CN1CCN(Cc2cccc3ccccc23)CC1)NCCc1ccccc1	4%	-31%	28%	-12%	-1%	-17%
O=S(=O)(NC(=S)c1ccccc1)c1ccc(Cl)cc1	-19%	-32%	-30%	?	15µM*	-25%
O=C(O)C1C2CCC(C2)C1C(=O)N1CCCC1 (stereo not drawn)	45µM*	-3%	44%	-12%	3%	-14%
CCOCCCNC(=O)C(=O)Nc1c2c(nn1-c1ccc(OC)cc1)CSC2	·	-15%	33%	16%[59 µM]	·	5%
O=C(O)c1cccc(NC(=O)c2cccc(S(=O)(=O)Nc3cccc(C(=O)O)c3)c2)c1	·	-20%	24%	?	·	3%
Cc1ccc(NS(=O)(=O)c2ccc(NC(=O)C3CC3)cc2)c(C)c1	10%	-10%	26%	-3%	2%	-5%
Cc1ccc(N2CCN(c3nc4c(S(=O)(=O)c5ccc(C)c(C)c5)nnn4c4ccccc34)CC2)c(C)c1	·	-9%	12%	-7%[59 µM]	·	0%
Cc1cc(C)cc(NC(=O)c2cccc(N3CCCS3(=O)=O)c2)c1	·	6%	44%	1%[59 µM]	·	-3%
CN(Cc1nc2ccccc2c(=O)[nH]1)Cc1nc2ccsc2c(=O)[nH]1	19%	79µM*	14%	24%	2%	40µM*
COc1ccc(NC(=S)N(CCc2c(C)[nH]c3ccc(C)cc23)Cc2cccs2)cc1	0%	?	11%	50µM*	-1%	?
SMILES	Sfp inh	JMJD2A Tudor inh	HP1b chromo inh	G9a block	PLK1 PBD block	BAZ2B inh
O=[N+]([O-])c1ccc(NN=Cc2cccc([N+](=O)[O-])c2)cc1	·	?	-17%	·	-16%	·
COc1ccc(CNCc2ccc3c(c2)OCO3)c(OC)c1OC	-15%	0.79µM*	?	45µM*	-1%	-31%
CCOc1ccc(CNC(=O)C2CCCN(S(=O)(=O)c3ccc4c(ccn4C)c3)C2)cc1 (stereo not drawn)	·	-4%	25%[57 µM]	-2%[59 µM]	·	1%
C=CCNC(=S)NNc1nc2c(c(=O)[nH]1)C1(CCCC1)Cc1ccccc1-2	?	?	-20%	?	?	?
Cc1nc2ccccc2n1CC(=O)N/N=C\c1ccccn1	?	?	33%	?	-11%	50µM*
O=C(c1ccncc1)N1CCC2(CC1)CCN(c1ccc(-c3ccccc3)cc1)CC2	13%	·	·	-7%[12.7 µM]	·	·
Cc1ccc(CNC(=O)CS(=O)(=O)c2cn(CC(=O)N3CCOCC3)c3ccccc23)cc1	40µM*	-4%	36%	25µM*	-8%	1%
O=[N+]([O-])c1cccc(/C=C2\CCC(/C=N/Nc3ccc4ccccc4n3)=C2N2CCOCC2)c1	24%	-22%	-22%	8%[59 µM]	-1%	?
Cn1c(C(=O)O)c(CC(=O)Nc2ccc(F)cc2F)c2ccccc21	-5%	-9%	9%	15%[59 µM]	-4%	-1%
COC(=O)c1sc2nc3c(cc2c1N)CCCC3	-4%	-4%	69%	23%	-7%	0%

From PubChem BioAssay
